Rows were chosen to be rich in hits. Some 2% of all compounds tested hit in one or more screens of this group.
TDP43 rescue: qHTS of TDP-43 Inhibitors | TDP-43 expressing yeast growth rescue, BacTiter-Glo, 24 h | Potency, µM (highest dose often 46.1 µM), for inactives: at the top dose growth rescue (activation), usual class: activators | 410,000 tested, 1.8% active; further: potency means the concentration at half of the fitted maximal effect; % of control where 0% means no effect; nearly all actives have a fitted effect of over 50% in size
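Yeast expressing TDP-43 (pregrown in raffinose, seeded at OD600=0.02 in galactose medium) exposed to compounds 24 hr at 30 deg C. Growth read by BacTiter-Glo luminescence; rescue of toxicity appears as increased signal.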
Abeta rescue: qHTS for compounds that reverse cellular toxicity of Amyloid beta (A-beta) peptide in yeast: Primary Screen; AID 1347071, 2019; yeast expressing A-beta42, growth rescue, OD600, 48 h; response scale: 0% DMSO, 100% iron-clioquinol control; Potency, µM (series often up to 46.1 µM), usual class: activators; 410,000 tested, 0.063% active; further: potency means the concentration at half of the fitted maximal effect; nearly all actives have a fitted effect of over 55% in size
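Yeast A-beta toxicity model in growth medium with pinned compounds, 48 h at 30 C; growth read as absorbance at 600 nm. Normalized to FeCl3/clioquinol equimolar mix (positive) and DMSO (negative).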
FUS yeast rescue: qHTS for Suppressors of FUS Proteinopathy: Primary screen using FUS-linked yeast assay | S. cerevisiae FUS-expressing, growth rescue, OD600, 24 h | Potency, µM (highest dose often 76.6 µM), usual class: activators | 390,000 tested, 0.24% active;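 further: potency means the concentration at half of the fitted maximal effect; plate controls were DMSO vehicle for no effect and reference control for full effect; nearly all actives have a fitted effect of over 55% in size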
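Compound concentration series was pinned onto galactose-induced FUS-expressing yeast seeded at OD 0.005. Plates sat 24hr at 30C; absorbance at 600 nm gave growth. DMSO served as background control.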
IDH1 R132H inh: qHTS for Inhibitors of mutant isocitrate dehydrogenase 1 (IDH1): qHTS; IDH1-R132H enzyme, NADPH consumption, diaphorase/resazurin fluorescence; Potency, µM (top dose mostly 76.6 µM), for the others: at the highest dose activity change, negative = inhibition, most hits filed as inhibitors; 390,000 tested, 0.093% active; AID 602179, 2012; further: potency means the concentration at half of the fitted maximal effect; on the % scale 0 is the no-effect control and ±100 the full control effect; nearly all actives have a fitted effect of over 65% in size
Target sequence (O75874 whole entry R132H, stated change not applied): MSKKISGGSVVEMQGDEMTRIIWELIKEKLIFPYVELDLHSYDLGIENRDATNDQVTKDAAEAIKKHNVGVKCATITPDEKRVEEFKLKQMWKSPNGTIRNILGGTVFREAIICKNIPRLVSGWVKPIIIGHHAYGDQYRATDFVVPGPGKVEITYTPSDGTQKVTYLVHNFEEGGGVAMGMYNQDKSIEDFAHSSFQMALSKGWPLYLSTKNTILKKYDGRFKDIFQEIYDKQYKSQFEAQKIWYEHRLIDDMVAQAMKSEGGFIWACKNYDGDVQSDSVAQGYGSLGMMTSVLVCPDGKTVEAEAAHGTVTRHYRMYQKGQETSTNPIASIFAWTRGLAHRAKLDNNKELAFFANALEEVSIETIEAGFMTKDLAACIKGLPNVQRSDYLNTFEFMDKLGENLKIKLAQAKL
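IDH1-R132H (0.5 ug/mL) preincubated 30 min with compound, then NADPH (0.016 mM) and alpha-KG (2 mM) added; 80 min at RT, pH 7.5. Remaining NADPH coupled via diaphorase/resazurin to fluorescence (540/590 nm); concentration-response curves normalized to no-enzyme control.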
LDHA inh: qHTS assay for inhibitors of human lactate dehydrogenase | L-lactate dehydrogenase A chain (Homo sapiens), P00338 | purified LDHA, NADH/diaphorase-resazurin fluorescence; active compounds read low | activity change, % (values are at about 110 or 230 µM) | 480,000 tested, 0.15% active; in the data active means activity change below about -30%; inconclusive means mostly about -25% to -30%;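 further: plate controls were DMSO wells for no effect and wells without enzyme for full effect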
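Human LDH5 at 2 nM final in Tris HCl pH 7.4 with 0.06 mM NADH and 0.2 mM pyruvate, reacted 5 minutes at room temperature. Remaining NADH coupled via diaphorase/resazurin; resorufin fluorescence read at 0 and 20 minutes, normalized to enzyme-free and DMSO wells.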
aSyn rescue: qHTS of alpha-syn Inhibitors. Yeast expressing alpha-synuclein, growth rescue, BacTiter-Glo, 24 h. Potency, µM (series often up to 46.1 µM), inactives show at the highest dose growth rescue (activation), actives largely listed as activators. 370,000 tested, 0.14% active. AID 652106, 2013; further: potency means the concentration at half of the fitted maximal effect; % of control where 0% means no effect; nearly all actives have a fitted effect of over 65% in size
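Screening used galactose-induced yeast with toxic alpha-synuclein levels, exposed to compound for 24 hr at 30 deg C. Cell growth, read with BacTiter-Glo luminescence, gave the measured signal.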
Active calls of the source: *; i = inactive; u = inconclusive; x = no result given; [ ] = remark or other dose. Unless noted, the call rests on the fitted dose curve; in most records, active means well fitted curve in the direction sought with a large enough effect; inconclusive means small, poorly fitted or top-dose-only effect, or another doubt; inactive means no such curve, though single readings can be large; an effect the other way counts as inactive or inconclusive.

SMILES	TDP43 rescue	Abeta rescue	FUS yeast rescue	IDH1 R132H inh	LDHA inh	aSyn rescue
Cc1cc2c(c(C)c1Cl)C(c1ccc3c(c1)OCO3)CC(=O)O2 (configuration not stated)	22µM*	u	u	-4%	-5	15%
COC(=O)COc1ccc2c(c1)O/C(=C\C1=Cc3ccccc3OC1C)C2=O (configuration not stated)	x	x	x	x	4	x
Cc1cc(C(=O)COc2ccccc2C#N)c(C)n1C1CC1	5%	i	i	11%	-1	13%
CCOC(=O)c1ccc(N2CCN(CC)CC2)c(NC(=O)COc2ccc(CC)cc2)c1	x	x	x	x	-20	x
COc1ccccc1Cc1c(-c2ccco2)nc2c3ccccc3ccn12	22µM*	i	i	x	6	1%
CCOC(=O)C1=CCN(S(=O)(=O)c2ccccc2F)C1c1ccc(Cl)cc1 (configuration not stated)	16µM*	i	i	x	-5	13%
COCCNC(=O)c1cc(-c2ccco2)nc2ccccc12	x	x	x	x	11	x
COc1ccc(-n2cc(C(=O)c3cc(Cl)ccc3O)cc(C#N)c2=O)cc1	u	i	i	8%	-2	7%
O=C(OC1CCCCC1)c1ccc(NC(=O)c2ccco2)cc1	35µM*	i[9.22 µM]	i	5%	0	-26%
CCOc1ccc(N/C=C/C(=O)c2ccc(OC)c(OC)c2)cc1	16µM*	i	i	4%	1	u
COc1ccc2c(=O)c(-c3ccccc3)c(C)oc2c1	11µM*	i	i	1%	-2	6%
CC(Cc1ccco1)NC(=O)c1ccc(Cl)c(S(C)(=O)=O)c1 (configuration not stated)	x	x	x	x	-37*	x
Cc1cccc(/C=N/Nc2nncc3ccccc23)c1	-16%	i	i	13%	-14	-8%
Cc1ccc(C)c(NC(=S)NC(=O)c2cncc(Br)c2)c1	11µM*	u	i	1%	0	-4%
O=C(COC(=O)Cc1ccccc1F)Nc1ccc(SC(F)F)cc1	10µM*	i	i	4%	-5	2%
C=CCN(CC=C)C(=S)NC(=O)c1ccc(-c2ccccc2)cc1	13µM*	i	x	0%	-4	u
COc1ccc(Nc2nc(-c3ccc(CN(C)C(C)=O)cc3)cs2)cc1	x	x	x	x	-5	x
O=C(c1noc2c1CCCCC2)N1CCN(c2ccc(Cl)cc2)CC1	11%	i	i	-11%	-3	x
COc1cc(/C=C2\SC(c3ccc(C)cc3)=NC2=O)cc(OC)c1OC	-2%	i	i	0%	-4	1%
CCCCC(=O)NC(=S)NNC(=O)CC#N	-16%	i	i	8%	-11	-1%
COC(=O)CCn1c(SC(C)C(=O)c2ccccc2)nc2ccccc2c1=O (configuration not stated)	x	x	x	x	3	x
O=[N+]([O-])c1ccc(-c2nc(Cl)c3c(n2)CCCC3)o1	7.1µM*	i	i	4%	-6	-6%
CC1CCN(CCCNC2CCCC2)CC1	x	x	x	x	8	x
COc1ccccc1-c1cccc([C@@H]2C[C@H]3[C@H](CON3C)CN2Cc2cc(Cl)cc(Cl)c2)c1	13%	i	i	-4%[38.3 µM]	-1	8%
Cc1ccc2c(C)c(C(=O)Nc3nc(-c4ccc(C)s4)ns3)oc2c1	x	x	x	x	-33*	x
Cc1cc(-c2ccc(C)c(S(=O)(=O)N(Cc3cccs3)C(C)C)c2)on1	5%	i	i	41%	-5	x
